This is part of a sample that, as a whole, favours compounds with a hit. Of some 79,000 tested, about 15% had one in any assay. Unmarked numbers belong to inactive results. The source made the active and inactive calls. Cut-off read from the data, not from the text of the source: active = growth inhibition above about 70%; inactive = the rest.
Assay: NCI Yeast Anticancer Drug Screen. Data for the wt2 strain (AID 169);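 note: 0% = growth of vehicle-treated yeast cultures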
Details: S. cerevisiae wt2 strain growth inhibition, stronger effect = higher value
Description: Growth inhibition of yeast strains with defined genetic alterations is measured as a screen for potential anti-cancer activity. Selected strains with alterations in DNA damage repair or cell cycle control were exposed to compounds and growth inhibition was measured relative to vehicle treated controls. The strain used in this assay is wt2

SMILES	growth inhibition (at 1.2 µM) [%]	growth inhibition (at 3.7 µM) [%]	growth inhibition (at 11.0 µM)	growth inhibition (at 33.0 µM)	growth inhibition (at 100.0 µM)
CN(C)N=Nc1ccccc1C(=O)NC#N	-8	-1	98% (active)	99% (active)	99% (active)
O=C1N=C2SC=C(NC(=S)Nc3ccccc3)N2NC12c1ccccc1-c1ccccc12	2	4	23%	76% (active)	90% (active)
O=[N+]([O-])c1ccc(N/N=C/Cc2ccccc2)c([N+](=O)[O-])c1	4	5	5%	6%	5%
Oc1ccc(-c2nc(-c3ccc(F)cc3)c(-c3ccc4ccccc4n3)[nH]2)cc1	-56	-40	96% (active)	96% (active)	93% (active)
CCc1cc(O)c(Cl)c(C)c1Cl	-33	-29	-25%	20%	90% (active)
C=C(C(=C)n1nnc(C(=O)OC)c1C(=O)OC)n1nnc(C(=O)OC)c1C(=O)OC	-1	-1	1%	-1%	0%
CCOC(=O)C(C(=O)OCC)=P(c1ccccc1)(c1ccccc1)c1ccccc1	-2	-3	-4%	-9%	95% (active)
COc1ccc2c(c1)n([O-])c1ccccc1[n+]2=O	-2	11	11%	26%	77% (active)

Reference: PubChem BioAssay (NCI)
